Where a name gives a salt, the structure may show the parent alone.
What follows are molecules tested on PBMC-derived induced microglia-like cells (piMGLC) (assay: synaptosome phagocytic index relative to DMSO control (fraction of DMSO); higher = more phagocytosis). Conditions: concentration: 10 uM (2 uM for compounds listed in Table S2); pretreatment time: 24 h; assay time: 3 h.

Row | Structure (SMILES) | synaptosome phagocytic index
1 | CCn1ncc2c(NC3CCOCC3)c(-c3nnc(Cc4sc(C)nc4C)o3)cnc21 | 0.266
2 | CCCN[C@H]1CCc2nc(N)sc2C1 [Pramipexole_(dihydrochloride)] | 0.906
3 | CO[C@H]1C[C@@H]2CC[C@@H](C)[C@@](O)(O2)C(=O)C(=O)N2CCCC[C@H]2C(=O)O[C@H]([C@H](C)C[C@@H]2CC[C@@H](O)[C@H](OC)C2)CC(=O)[C@H](C)/C=C(\C)[C@@H](O)[C@@H](OC)C(=O)[C@H](C)C[C@H](C)/C=C/C=C/C=C/1C [Rapamycin] | 0.285
4 | Cc1cc(C)cc(OCC2CNC(=O)O2)c1 (configuration not stated) [Metaxalone] | 0.757
5 | C[C@@]1(c2cc(NC(=O)c3ccc(C#N)cn3)ccc2F)C=CSC(N)=N1 [Atabecestat] | 0.547
6 | CCCN[C@H]1CCc2nc(N)sc2C1 [Pramipexole] | 0.882
7 | CC[C@H](NC(=O)c1c(C)c(-c2ccccc2)nc2ccccc12)c1ccccc1 | 0.907
8 | CCCCCOC(=O)Nc1nc(=O)n([C@@H]2O[C@H](C)[C@@H](O)[C@H]2O)cc1F [Capecitabine] | 0.837
9 | CC[C@@]12C=C(C(=O)O)n3c4c(c5ccccc53)CCN(CCC1)[C@H]42 [Apovincaminic_acid_(hydrochloride_salt)] | 0.745
10 | Cc1ccc(S(=O)(=O)/C=C/C#N)cc1 | 0.903
11 | N#Cc1ccc(COC[C@H]2O[C@@H](n3c(NCc4ccc(Cl)c(Cl)c4)nc4c(N)ncnc43)[C@H](O)[C@@H]2O)cc1 | 0.479
12 | CS(=O)(=O)c1ccc(C2=C(c3ccccc3)C(=O)OC2)cc1 [Rofecoxib] | 1.08
13 | CC1(C)O[C@@H]2[C@@H](CO[C@@]3(COS(N)(=O)=O)OC(C)(C)O[C@@H]23)O1 [Topiramate] | 1.08
14 | CCCCN1CCCCC1C(=O)Nc1c(C)cccc1C (configuration not stated) [Bupivacaine_(hydrochloride)] | 0.836
15 | CN1CC[C@H](c2c(O)cc(O)c3c(=O)cc(-c4ccccc4Cl)oc23)[C@H](O)C1 [Flavopiridol] | 0.936
16 | COc1c(N2CCNC(C)C2)c(F)cc2c(=O)c(C(=O)O)cn(C3CC3)c12 (configuration not stated) [Gatifloxacin] | 0.702
17 | Cc1ccc(N2CCN(Cc3nc4ccccc4[nH]3)CC2)cc1C | 1.03
18 | CCCCCCCCCC(=O)OCCN1CCN(CCCN2c3ccccc3Sc3ccc(C(F)(F)F)cc32)CC1 [Fluphenazine_decanoate] | 1.03
19 | Cc1cnc(NC(=O)C2=C(O)c3ccccc3S(=O)(=O)N2C)s1 [Meloxicam] | 0.731

Row | Structure (SMILES) | synaptosome phagocytic index
20 | COC(=O)N[C@H](C(=O)N[C@@H](Cc1ccccc1)[C@@H](O)CN(Cc1ccc(-c2ccccn2)cc1)NC(=O)[C@@H](NC(=O)OC)C(C)(C)C)C(C)(C)C [Atazanavir_(sulfate)] | 0.81
21 | OC(CCN1CCCCC1)(c1ccccc1)C1CCCCC1 (configuration not stated) [Trihexyphenidyl_(hydrochloride)] | 1.24
22 | CCc1nc(N)nc(N)c1-c1ccc(Cl)cc1 [Pyrimethamine] | 1.01
23 | O=C(Oc1ccccc1C(=O)O)c1ccccc1O [Salsalate] | 0.409
24 | CCc1nn(CCCN2CCN(c3cccc(Cl)c3)CC2)c(=O)n1CCOc1ccccc1 [Nefazodone_(hydrochloride)] | 1.37
25 | CC[C@]1(O)C[C@H]2CN(CCc3c([nH]c4ccccc34)[C@@](C(=O)OC)(c3cc4c(cc3OC)N(C=O)[C@H]3[C@@](O)(C(=O)OC)[C@H](OC(C)=O)[C@]5(CC)C=CCN6CC[C@]43[C@@H]65)C2)C1 [Vincristine_(sulfate)] | 1.04
26 | COCCOC(=O)C1=C(C)NC(C)=C(C(=O)OC(C)C)C1c1cccc([N+](=O)[O-])c1 (configuration not stated) [Nimodipine] | 0.85
27 | COc1ccc2[nH]cc(CCNC(C)=O)c2c1 [Melatonin] | 0.577
28 | C[C@H]1COc2c(N3CCN(C)CC3)c(F)cc3c(=O)c(C(=O)O)cn1c23 [Levofloxacin] | 1.16
29 | CCN(CC)C(=S)SSC(=S)N(CC)CC [Disulfiram] | 0.784
30 | CN(C/C=C/C#CC(C)(C)C)Cc1cccc2ccccc12 [Terbinafine] | 0.502
31 | C[C@@H](c1ncncc1F)[C@](O)(Cn1cncn1)c1ccc(F)cc1F [Voriconazole] | 0.893
32 | FC(F)(F)c1ccc(CNc2ccc(Cc3c[nH]c4ncc(Cl)cc34)cn2)cn1 [Pexidartinib] | 0.587
33 | CNCC[C@@H](Oc1ccccc1C)c1ccccc1 [Atomoxetine_(hydrochloride)] | 1.16
34 | Nc1cc(C(F)F)c(-c2nc(N3C4CCC3COC4)nc(N3C4CCC3COC4)n2)cn1 | 0.347
35 | COc1cc2ncnc(Nc3cccc(Cl)c3F)c2cc1OC(=O)N1CCN(C)C[C@H]1C [Zorifertinib] | 0.285
36 | CCc1cc(F)c2nc(N3CCC(NC4CCOCC4)CC3)c(-c3nc(C)no3)c(C)c2c1 | 1.21
37 | CN1CCN(C2=Nc3cc(Cl)ccc3Nc3ccccc32)CC1 [Clozapine] | 0.697

From the supplement of paper PMC12339681
